Measurements published in PubChem BioAssay AID624396 (The Scripps Research Institute Molecular Screening Center, 2012).
Calls of active or inactive are those of the source.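 How the source made its calls: active means over 15% of cells apoptotic at 25 µM, or half-maximal dose of 10 µM or lower; inactive means the rest.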

System: DHL-10
Assay: pro-apoptotic nuclear morphology in cancer cells – imaging, DAPI staining, cell line panel, probe, mechanism study for MCL1-BIM inhibitor project, late-stage follow-up (AID 624396)
Details: cancer cell panel apoptosis

## CCN1CCN(C(c2ccc(C(F)(F)F)cc2)c2ccc3cccnc3c2O)CC1 (stereo unspecified)
  outcome: inactive
